About 83,000 compounds went through this panel and 20% of them were active in at least one assay; those are over-represented in the sample as a whole.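 In brief: 96-well plates, 48 h treatment, single concentration, percent growth endpoint.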 Values without a mark were called inactive. Calls of active or inactive are those of the source. How the source made its calls: active means growth percent below 10; inactive means the rest.
These molecules were tested on T-47D breast (assay: NCI-60 one-dose screen, 48 h (100 = growth as untreated, 0 = no growth, -100 = all killed)). Conditions: 10 µM.
With `COc1ccc(/C(C#N)=C/c2ccccc2OC)cc1` the growth was 26%.
With `COc1ccc(Cc2cnc(N)nc2N)cc1OC` the growth was 101%.
Work on `Cc1cc(CC(C)CC(C)(C)C)n(O)c(=O)c1` (stereo not drawn) (tested in a mixture with another compound) yielded a growth of 28.1%.

The molecules below were run on BT-549 breast in the same assay as above. Conditions: 10 µM.
`O=C(O)c1ccc(-n2cc(CNc3ccc(Cl)cc3)c(-c3ccccc3)n2)cc1` showed a growth of 90.2%.
`Cc1ccc(C(=O)C2C(=O)C3CCC2C3)cc1` (stereo not drawn) was tested, and the growth was 105%.
In the case of `COc1cc2c(Nc3ccc(S(N)(=O)=O)cc3)ncnc2c(OC)c1OC`, the growth was 126%.
`CN1CCN(CC(=O)Nc2cccc(-n3cc(-c4ccncc4)c(-c4ccc(Cl)c(O)c4)n3)c2)CC1` was tested, and the growth was 36.6%.
`O=[N+]([O-])c1cccc(/C=N/NC(=S)NC23CC4CC(CC(C4)C2)C3)c1` showed a growth of 100%.
Work on `CN1CCN(c2cc3c(cc2F)c(=O)c(C(=O)O)cn3-c2ccc(F)cc2)CC1` yielded a growth of 92.4%.
For `O=C(CN1CCN(C(=O)c2ccccc2)CC1)Nc1ccccc1SCc1ccccc1`, the growth was 68.1%.
`Clc1ccc2c(c1)C(N1CCNCC1)=Nc1ccccc1O2` was tested, and the growth was 72.9%.
For `CCOC(=O)c1cc(C(=O)c2cc(OC)c(OC)c(OC)c2)n2ncc3ccccc3c12`, the growth was 70.5%.
With `CC(=O)C1CCC2C3CC=C4CC(SC(=N)N)CCC4(C)C3CCC12C` (stereo not drawn) the growth was 76.4%.
In the case of `COc1cc2c(Nc3ccc(-c4ccc(N)cc4)cc3)ncnc2c(OC)c1OC`, the growth was 85.5%.
Molecule `C#C[C@]1(O)CCC2C3CCc4cc(OC5CCCC5)ccc4C3CC[C@@]21C` (stereo partly drawn) has a growth of 105%.
`Cc1cc(SC#N)cc(C(C)(C)C)c1O` was tested, and the growth was 87.3%.
In the case of `Cc1cc(CCNC=O)c(C)c2c1sc1ccccc12`, the growth was 96.9%.
With `CO[C@H]1CC(O[C@@H]2/C(C)=C/C[C@@H]3C[C@@H](C[C@]4(C=C[C@H](C)[C@@H](C5CCCCC5)O4)O3)OC(=O)[C@@H]3C=C(C)[C@@H](O)[C@H]4OC/C(=C\C=C\[C@@H]2C)[C@]43O)O[C@@H](C)C1O[C@H]1C[C@H](OC)[C@@H](O)[C@H](C)O1` (stereo partly drawn) the growth was -68.9% (active).
Molecule `CCN(CC)c1ccc(/C=C2\SC(=O)C(Nc3nnc(-c4cccnc4SCc4ccccc4)o3)C2=O)cc1` (stereo not drawn) has a growth of 59.3%.
`O=C(N/N=C/c1ccc([N+](=O)[O-])cc1)c1ccccc1Nc1cccc(C(F)(F)F)c1` gave a growth of 77.8%.
In the case of `CC(=O)[C@H]1CC[C@]2(C)[C@@H]1CC[C@@H]1[C@@]3(C)CC(CCC#N)(CCC#N)C(=O)C(C)(C)[C@@H]3CC[C@]12C`, the growth was 103%.
`Cc1cc(CSc2ccccc2C(=O)N2CC=C(c3ccccc3)CC2)on1` was tested, and the growth was 101%.
In the case of `N#Cc1ccc(C(=O)CSc2nccc(Nc3ccc(C(=O)O)cc3)n2)cc1`, the growth was 103%.
For `COc1ccc2nc3cc(Cl)ccc3c(Nc3cc(CN4CCCC4)c(O)c(CN4CCCC4)c3)c2n1`, the growth was -37% (active).
`O=C(N/N=C/c1ccc(Cl)cc1)c1ccc(Cc2n[nH]c(=O)c3cccnc23)cc1` gave a growth of 100%.
`O=S(=O)(Oc1ccc(-c2ccc3sccc3c2)cc1)c1ccc(F)cc1` gave a growth of 102%.
Work on `CNC(=O)c1c(I)c(NC(C)=O)c(I)c(C(=O)O)c1I` yielded a growth of 113%.
`C/C(=N\O)c1ccc(NC(=O)CSc2nnc(-c3ccccc3)n2-c2ccccc2)cc1` was tested, and the growth was 20.9%.
`COc1ccc(/C=C2/SC(=S)NC2=O)c(OC)c1OC` showed a growth of 91.1%.
With `C[C@]12CC[C@@H]3c4ccc(O)cc4CC[C@H]3[C@@H]1CC[C@@H]2NS(=O)(=O)c1ccc(C(F)(F)F)cc1` the growth was 59%.
With `NS(=O)(=O)c1ccc(Br)cc1` the growth was 87.6%.
`CNS(=O)(=O)Oc1ccc(-c2ccc3occc3c2)cc1` showed a growth of 91.5%.
In the case of `COc1cc(-c2nn(-c3cccc(NC(=O)CCN4CCN(c5ccccc5)CC4)c3)cc2-c2ccncc2)ccc1Cl`, the growth was 12.6%.
`CCN(CC)CC(=O)N(CC)c1ccc(C)c(Cl)c1` gave a growth of 98.1%.
In the case of `Cc1cccc(N=Cc2ccccc2O)c1C`, the growth was 90%.
`CCCCC1(O)CCCCC1` gave a growth of 95.5%.
`COc1ccc(/C=C2\CCCC3=C2N=C2SC(C)=CN2C3c2ccc(OC)cc2)cc1` (stereo not drawn) gave a growth of 105%.
For `c1ccc(CSc2ncccc2-c2nnc(SCCN3CCOCC3)o2)cc1`, the growth was 112%.
With `C/C=C/C1=CN2C(=O)c3cc(OC4OC(C)C(NC)C(C)(O)C4O)c(C)c(O)c3N=C[C@@H]2C1` (stereo partly drawn) the growth was -34.4% (active).
In the case of `C[C@]12CC[C@@H]3c4ccc(OS(=O)(=O)O)cc4CC[C@H]3[C@@H]1CC[C@@H]2NS(=O)(=O)c1ccc(-c2ccccc2)cc1`, the growth was 53.9%.
`COc1ccc(/C(C#N)=C/c2ccccc2OC)cc1` was tested, and the growth was 37.1%.
Work on `COc1ccc(Cc2cnc(N)nc2N)cc1OC` yielded a growth of 106%.
Molecule `Cc1cc(CC(C)CC(C)(C)C)n(O)c(=O)c1` (stereo not drawn) (tested in a mixture with another compound) has a growth of 29.4%.
